Assay results from PubChem BioAssay (EPA / NIEHS).
Inconclusive results are not listed. Activity calls are given as the source filed them. How the source made its calls, unless noted: active means hit-call score of the fitted dose curve at least 0.9, where 1 is the maximum; inconclusive means response in the unintended direction; inactive means score below 0.9.

Key:
[1] = CPHEA_Stoker_NIS_Cytotoxicity: Cytotoxicity Assessment for CPHEA's Radioactive Iodide Uptake (RAIU) Assay for Sodium/Iodide Symporter (NIS) Inhibition, Stoker and Laws Labs (AID 2283897);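 on AC50: active means loss of ATP signal versus DMSO meaning cytotoxicity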
Procedure, shortened: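 ATP luminescence (Cell Titer Glo) measured viability, with loss of signal normalized to DMSO controls. Cells: hNIS-HEK293T-EPA, seeded 40 hours prior. Dosing: 0.001–100uM, 2 hours, room temperature, uptake buffer pH 7.4.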

[2] = tested on: Sodium/Iodide Symporter (NIS), SLC5A5 (gene 6528); test: CPHEA_Stoker_NIS_Inhibition_RAIU: CPHEA's Radioactive Iodide Uptake (RAIU) Assay for Sodium/Iodide Symporter (NIS) Inhibition, Stoker and Laws Labs (AID 2283841)
Procedure, shortened: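 Iodide uptake through human NIS is measured in an engineered HEK293T line. Cells take up 125I (329pM final) for 2 hours at room temperature alongside chemicals at 0.001–100uM. Retained radioactivity is counted, and the signal is expressed against DMSO controls.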

[3] = ATG_M_61_XSP2: Attagene TRANS-FACTORIAL Multi-Species (XSP2) HepG2 Assay for M61 Transcription Factor (Internal Marker) (AID 2283835; active means hit-call score of the fitted dose curve at least 0.9, where 1 is the maximum; inactive means score below 0.9;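 further: reporter mRNA of an internal background marker read by RT-PCR and capillary electrophoresis; active means a rise in signal above the DMSO baseline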)
Procedure, shortened: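 Signal was mRNA induction detected as fluorescence after RT-PCR and capillary electrophoresis, analysed in the gain direction with DMSO as baseline. HepG2 cells transiently carrying reporter constructs received chemicals for 24 h.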

[4] = biological target: frog Thyroid hormone Receptor alpha (TRa), thra-a (gene 397942) (UniProt P15204); test: ATG_frTRa_XSP2: Attagene TRANS-FACTORIAL Multi-Species (XSP2) HepG2 Assay for frog Thyroid hormone Receptor alpha (TRa) (AID 2283839);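 on AC50: AC50 reflects induction of frog TRa-driven reporter mRNA above DMSO baseline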
Procedure, shortened: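 Read-out: fluorescent reporter-transcript fragments resolved by capillary electrophoresis after RT-PCR and HpaI cut. Human HepG2 liver cells carry a transfected frog TRα-Gal4 chimera driving a UAS reporter; 24 h exposure, DMSO baseline, positive-direction fit.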

[5] = tested on: turtle Thyroid Hormone Receptor, alpha (TRa), gene 101949057; test: ATG_trTRa_XSP2: Attagene TRANS-FACTORIAL Multi-Species (XSP1) HepG2 Assay for turtle Thyroid Hormone Receptor, alpha (TRa) (AID 2283834);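 further: hits raise reporter mRNA over the DMSO baseline so AC50 marks activators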
Procedure, shortened: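 Readout: reporter mRNA induction, fluorescence after RT-PCR, HpaI digestion and capillary electrophoresis. Transiently transfected HepG2, exogenous NR-Gal4 chimera driving GAL4-UAS reporter, 24 h compound exposure. Activity fitted upward relative to DMSO baseline.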

[6] = biological target: zebrafish Thyroid Hormone Receptor beta (TRb), thrb (gene 30607) (UniProt Q9PVE4); test: ATG_zfTRb_XSP2: Attagene TRANS-FACTORIAL Multi-Species (XSP1) HepG2 Assay for zebrafish Thyroid Hormone Receptor beta (TRb) (AID 2283836)
Experimental: ATG_XSP2_multi-species_TRANS is a cell-based, multiplexed assay created by modifying the existing Attagene TRANS-FACTORIAL system to include a panel of nuclear receptors from some or all the following species: human (Homo sapiens), mouse (Mus musculus), frog (Xenopus laevis), zebrafish (Danio rerio), chicken (Gallus gallus), and turtle (Chrysemys picta). The ECOTOX-FACTORIAL format uses HepG2, a human liver cell line, with measurements taken at 24 hours after chemical dosing in a 24-well plate. Xsp2 included 3 nM 6-alpha-fluorotestosterone and 1.5 nM norgestrel to stimulate the androgen receptor.ATG_zfTRb_XSP2 is one of 29 assay components measured or calculated from the ATG_XSP2_multi-species_TRANS assay. It is designed to make measurements of mRNA induction, a form of inducible reporter, as detected with fluorescence intensity signals by Reverse transcription polymerase chain reaction (RT-PCR) and Capillary electrophoresis technology.The assay endpoint ATG_zfTRb_XSP2 was analyzed in the positive analysis fitting direction relative to DMSO as the negative control and baseline of activity. Using a type of inducible reporter, measures of mRNA for gain-of-signal activity can be used to understand the reporter gene at the transcription factor-level as they relate to the gene TR. Furthermore, this assay endpoint can be referred to as a primary readout, because this assay has produced multiple assay endpoints where this one serves a reporter gene function. To generalize the intended target to other relatable targets, this assay endpoint is annotated to the nuclear receptor intended target family, where the subfamily is non-steroidal.
Human liver HepG2 cells are transiently transfected with multiple reporter transcription units (MRTUs) in 6-well plates using FuGene 6 reagent (Roche; 3 ml FuGene/1 mg DNA). The MRTU constructs are regulated by a cis-regulating element (promoter). […] A major difference between the CIS and TRANS system is that in CIS activities of endogenous TFs are measured, whereas the TRANS assay evaluates changes in activities of exogenous, chimeric NR-Gal4 proteins. […] At the end of 24 hour incubation, total RNA was isolated using TriZol reagent (Invitrogen). The isolated RNA is then reverse-transcribed using oligo(dT) primer and Mo-MLV reverse transcriptase (Invitrogen) with DNAse I (Ambion) treatment for 30 min. The one-tenth of the produced cDNA was amplified by PCR using Taq DNA polymerase (Invitrogen) and two reporter sequence-specific primers. The PCR products were fluorescently labeled by primer extension with 6-arboxyfluorescein (6-FAM) 5'-labeled reporter sequence-specific primer (2 min at 95 C, 20 s at 68 C and 10 min at 72 C) and these products were digested with 5U of HpaI (New England Biolabs) for 2h at 37 C. The fragments were purified using Qiaquick PCR columns (Qiagen), analyzed on an ABI 3130xL genetic analyzer (Applied Biosystems) with peak positions identified by using a set of X-rhodamine (ROX)-labeled MapMarker1000 molecular weight standards (BioVentures). The raw capillary electrophoresis data was processed using Attagraph software (Attagene).

[7] = biological target: human Thyroid hormone Receptor alpha (TRa), THRA (gene 7067) (UniProt P10827); test: ATG_hTRa_XSP2: Attagene TRANS-FACTORIAL Multi-Species (XSP2) HepG2 Assay for human Thyroid hormone Receptor alpha (TRa) (AID 2283838)
Procedure, shortened: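 Reporter transcripts were read by RT-PCR with fluorescent primer extension, HpaI digestion and capillary electrophoresis. These came from HepG2 cells carrying multiplexed TRa-Gal4 TRANS constructs, harvested 24 hours after dosing. The medium also held 6-alpha-fluorotestosterone (3 nM) and norgestrel (1.5 nM), and increases were fitted against DMSO.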

[8] = biological target: human Thyroid hormone Receptor beta (TRb), THRB (gene 7068) (UniProt P10828); test: ATG_hTRb_XSP2: Attagene TRANS-FACTORIAL Multi-Species (XSP2) HepG2 Assay for human Thyroid hormone Receptor beta (TRb) (AID 2283840);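 further: actives raise reporter mRNA so potency reflects agonist-like gain of signal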
Procedure, shortened: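 Read-out: reporter mRNA induction (RT-PCR, 6-FAM labeling, capillary electrophoresis), gain-of-signal relative to DMSO baseline. Transiently transfected HepG2 TRANS multiplex (NR-Gal4 chimeras, GAL4-UAS reporters), 24 h chemical exposure; medium contained 3 nM 6-alpha-fluorotestosterone plus 1.5 nM norgestrel.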

[9] = CEETOX_H295R_11DCORT_noMTC: CeeTox H295R High-throughput Steroidogenesis Assay for 11-Deoxycortisol (11DCORT), maximum tolerated concentration (MTC) filtered results only (AID 2283911; active means hit-call score of the fitted dose curve at least 0.9, where 1 is the maximum; inactive means score below 0.9); conditions: actives raise or lower the signal
Procedure, shortened: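 H295R, OECD 456-based; 10 uM forskolin 48 h → compound (0.1% DMSO) 48 h → medium extracted, 11DCORT by LC-MS/MS. Gain/loss vs DMSO control, all concentrations kept regardless of MTT viability.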

Sequence of frog Thyroid hormone Receptor alpha (TRa), thra-a (gene 397942) (P15204 whole entry, looked up, the tested form may be a part): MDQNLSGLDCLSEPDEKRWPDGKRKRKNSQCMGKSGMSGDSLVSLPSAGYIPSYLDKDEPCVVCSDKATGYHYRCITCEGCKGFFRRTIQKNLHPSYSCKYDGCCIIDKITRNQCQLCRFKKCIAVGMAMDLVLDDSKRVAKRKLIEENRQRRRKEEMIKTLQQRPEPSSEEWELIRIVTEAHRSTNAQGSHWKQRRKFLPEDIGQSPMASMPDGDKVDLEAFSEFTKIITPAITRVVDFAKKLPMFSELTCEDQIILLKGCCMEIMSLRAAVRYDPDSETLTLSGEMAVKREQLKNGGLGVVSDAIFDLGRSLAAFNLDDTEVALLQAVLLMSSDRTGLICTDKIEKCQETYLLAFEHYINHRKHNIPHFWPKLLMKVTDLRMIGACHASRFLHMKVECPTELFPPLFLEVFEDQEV
Sequence of zebrafish Thyroid Hormone Receptor beta (TRb), thrb (gene 30607) (Q9PVE4 whole entry, looked up): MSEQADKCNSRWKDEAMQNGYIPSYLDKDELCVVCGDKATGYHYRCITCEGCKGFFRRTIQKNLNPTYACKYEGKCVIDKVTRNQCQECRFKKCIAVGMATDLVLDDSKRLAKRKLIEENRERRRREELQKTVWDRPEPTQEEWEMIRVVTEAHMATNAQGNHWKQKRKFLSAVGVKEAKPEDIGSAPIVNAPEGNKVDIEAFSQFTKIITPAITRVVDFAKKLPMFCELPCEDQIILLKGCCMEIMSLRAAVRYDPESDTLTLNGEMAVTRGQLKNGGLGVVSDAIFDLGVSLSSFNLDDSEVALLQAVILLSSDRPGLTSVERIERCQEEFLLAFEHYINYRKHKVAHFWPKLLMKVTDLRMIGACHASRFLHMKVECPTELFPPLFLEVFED
Sequence of human Thyroid hormone Receptor beta (TRb), THRB (gene 7068) (P10828 whole entry, looked up, the tested form may be a part): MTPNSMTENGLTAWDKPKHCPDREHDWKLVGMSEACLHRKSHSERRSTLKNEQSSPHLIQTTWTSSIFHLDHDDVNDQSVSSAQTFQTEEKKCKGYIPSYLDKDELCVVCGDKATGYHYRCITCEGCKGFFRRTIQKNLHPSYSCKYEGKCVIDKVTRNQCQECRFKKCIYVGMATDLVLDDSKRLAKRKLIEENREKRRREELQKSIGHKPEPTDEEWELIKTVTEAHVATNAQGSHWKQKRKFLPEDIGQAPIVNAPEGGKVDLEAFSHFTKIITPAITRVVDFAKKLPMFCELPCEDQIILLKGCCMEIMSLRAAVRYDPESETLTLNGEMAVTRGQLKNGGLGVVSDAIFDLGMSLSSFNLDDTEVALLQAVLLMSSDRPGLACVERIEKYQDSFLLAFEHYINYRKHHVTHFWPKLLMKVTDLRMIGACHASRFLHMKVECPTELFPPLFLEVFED
Sequence of human Thyroid hormone Receptor alpha (TRa), THRA (gene 7067) (P10827 whole entry, looked up, the tested form may be a part): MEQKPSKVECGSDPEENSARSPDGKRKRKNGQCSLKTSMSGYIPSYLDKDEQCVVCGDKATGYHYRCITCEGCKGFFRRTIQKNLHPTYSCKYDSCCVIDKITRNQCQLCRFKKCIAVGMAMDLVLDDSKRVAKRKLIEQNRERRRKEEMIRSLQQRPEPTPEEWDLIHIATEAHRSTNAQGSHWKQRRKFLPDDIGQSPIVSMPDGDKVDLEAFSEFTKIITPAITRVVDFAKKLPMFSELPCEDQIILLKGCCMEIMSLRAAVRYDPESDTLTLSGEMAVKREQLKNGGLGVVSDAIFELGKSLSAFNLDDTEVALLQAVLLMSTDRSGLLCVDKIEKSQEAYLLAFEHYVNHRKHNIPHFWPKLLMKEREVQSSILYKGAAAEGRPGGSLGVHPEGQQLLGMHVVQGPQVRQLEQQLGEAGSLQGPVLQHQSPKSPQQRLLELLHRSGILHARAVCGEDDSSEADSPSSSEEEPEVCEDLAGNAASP

CCN(Cc1cccnc1)C(=O)c1cccc(Cl)c1[C@]1(C)C(=O)N(Cc2ccc(OC)cc2OC)c2ccc(Cl)cc21
outcome [1]: inactive

OC12N=C(c3ccccc3)SC1Cc1cc(Cl)ccc12 (configuration not stated)
outcome [2]: inactive
outcome [1]: inactive

CCCCCc1ccc(N)cc1
outcome [1]: inactive

O=C1c2ccccc2C(=O)N1CCc1noc(-c2ccc(CN3CCCCCC3)s2)n1
outcome [2]: inactive
AC50 [1]: 11.5 µM (active)

Clc1cc(Cl)c2c(c1)N=C1CCCCCN1C2
outcome [2]: inactive
outcome [1]: inactive

O=C(Nc1ccc(Cl)cc1)Nc1ccc(Cl)c(Cl)c1
outcome [2]: inactive
outcome [1]: inactive

C[C@]12CC[C@@H]3c4ccc(O)cc4CC[C@H]3[C@@H]1CCC2=O
outcome [3]: inactive
outcome [4]: inactive

CCCCCCCCCCCC[N+](C)(C)C
outcome [2]: inactive
outcome [1]: inactive

CC(C)(c1cc(Br)c(O)c(Br)c1)c1cc(Br)c(O)c(Br)c1
outcome [5]: inactive
outcome [3]: inactive
outcome [6]: inactive
outcome [7]: inactive
AC50 [4]: 5.76 µM (active)
outcome [8]: inactive
AC50 [2]: 82.4 µM (active)
AC50 [1]: 13.6 µM (active)

NC(=O)c1nc(-c2cccc(-c3cc(F)ccc3OCC(F)(F)C(F)(F)F)c2)n[nH]1
AC50 [2]: 50 µM (active)

Clc1ccccc1C(c1ccccc1)(c1ccccc1)n1ccnc1
AC50 [2]: 50 µM (active)
AC50 [1]: 9.92 µM (active)

CC/C(=C(/CC)c1ccc(O)cc1)c1ccc(O)cc1
outcome [5]: inactive
outcome [3]: inactive
outcome [6]: inactive
outcome [2]: inactive
AC50 [1]: 9.92 µM (active)
AC50 [9]: 45 µM (active)

CC(=O)N1CCN(c2ccc(OC[C@H]3CO[C@](Cn4ccnc4)(c4ccc(Cl)cc4Cl)O3)cc2)CC1
AC50 [2]: 50 µM (active)
AC50 [1]: 9.92 µM (active)

COc1cc(C(=O)NC2CCN(C)CC2)ccc1Nc1ncc2c(n1)N(C1CCCC1)CC(F)(F)C(=O)N2C
outcome [2]: inactive
outcome [1]: inactive

O=C(OCCCCCCOC(=O)c1ccccc1)c1ccccc1
outcome [1]: inactive

NCc1cccc(C2CCN(C(=O)c3ccc(C#Cc4ccccc4F)o3)CC2)c1
outcome [2]: inactive
AC50 [1]: 16.3 µM (active)

CCCCOC(=O)c1ccc(O)cc1
outcome [1]: inactive

CCCCOC(=O)CC(CC(=O)OCCCC)(OC(C)=O)C(=O)OCCCC
outcome [1]: inactive

Cc1c2ccccc2c(C)c2c1ccc1ccccc12
AC50 [5]: 39.9 µM (active)
outcome [3]: inactive
outcome [4]: inactive
outcome [2]: inactive
outcome [1]: inactive

O=c1[nH]sc2ccccc12
outcome [2]: inactive
outcome [1]: inactive
